# Screens from PubChem.
# Epigenetic reg – derepresses silenced GFP reporter in murine cells | murine LDR cells, GFP reporter derepression, 30 h | Potency, µM (top dose mostly 53.9 µM), for the others: at the top dose GFP activation, most hits filed as activators | 280,000 compounds, 0.2% hits; also: % of control where 0% means no effect; nearly all actives have a fitted effect of over 60% in size
#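 Murine LDR cells bearing a silenced CMV-driven GFP reporter were exposed to compound for 30 h at 37 C. After PBS washes, GFP-positive cells (20-120 um objects) counted by laser-scanning microplate cytometry.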
# HttQ103 aggreg – inhibitors of mutant huntingtin aggregate formation in PC12 cells. PC12 HttQ103-GFP aggregates, Acumen cytometry, 40 h. Potency, µM (titrated, usually from 46.1 µM), for the others: top-dose activity change, negative = inhibition, most hits filed as inhibitors. 220,000 compounds, 1.1% hits; also: % is scaled to controls: 0 for no effect and ±100 for the full control effect; nearly all actives have a fitted effect of over 60% in size
#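 PC12 cells with ecdysone-inducible HTT exon1 Q103-GFP, induced by 100 nM tebufenozide, given compounds in a concentration series. GFP aggregates (1–25 um, 6 SD above background) counted in lysates by laser-scanning cytometry, 488 nm excitation.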
# NPSR antag – blocks cAMP signaling of the human neuropeptide S receptor. AID 1461. CHO-NPSR cells, cAMP TR-FRET, antagonist mode. Q6W5P4. 220,000 compounds, 1% hits. Potency, µM (series often up to 38.3 µM), without a hit: at the top dose activity change, negative = inhibition, hits mostly inhibitors; also: % is scaled to controls: 0 for no effect and ±100 for the full control effect; nearly all actives have a fitted effect of over 50% in size
# Target sequence (Q6W5P4 whole entry, looked up): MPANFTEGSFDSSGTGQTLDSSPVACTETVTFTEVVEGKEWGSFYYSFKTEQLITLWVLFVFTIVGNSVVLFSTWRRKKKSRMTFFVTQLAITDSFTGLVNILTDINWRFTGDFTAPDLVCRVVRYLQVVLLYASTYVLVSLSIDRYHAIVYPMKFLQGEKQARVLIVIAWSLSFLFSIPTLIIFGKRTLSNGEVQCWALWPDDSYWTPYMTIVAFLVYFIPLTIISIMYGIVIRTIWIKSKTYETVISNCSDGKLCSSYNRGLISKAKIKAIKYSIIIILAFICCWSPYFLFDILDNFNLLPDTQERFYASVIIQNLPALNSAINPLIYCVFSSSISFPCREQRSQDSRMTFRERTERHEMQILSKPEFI
# LMNA splice mod – LMNA splicing modulation | HeLa LMNA splicing GFP/RFP minigene ratio, 48 h | Potency, µM (highest dose often 46.1 µM), for inactives: top-dose ratio change, negative = inhibition, most hits filed as inhibitors | 200,000 compounds, 0.01% hits | AID 1487; active = well fitted inhibition curve with a large enough effect in the signal ratio, with a control signal flat, not every such curve was filed as active; inconclusive = small, poorly fitted or top-dose-only effect, or effect the other way, or a change in a side signal; the % refers to the signal ratio; also: % is scaled to controls: 0 for no effect and ±100 for the full control effect
#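 S3 HeLa cells stably expressing lamin A-EGFP splicing minigene plus DsRed2, 600 cells/well, 48 h compound exposure at 37C. Laser-scanning cytometry; analysed as GFP (500-530 nm)/RFP (575-640 nm) total intensity ratio; 0.5% DMSO vehicle.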
# HTT cytoprotect – Huntington cell model cytoprotection by ATP luminescence; PC12 HTT-Q103 induced, cytoprotection, ATP luminescence, 40 h; 230,000 compounds, 0.14% hits; Potency, µM (titrated, usually from 56.4 µM), without a hit: cytoprotection (ATP increase), most hits filed as activators; also: % of control where 0% means no effect; nearly all actives have a fitted effect of over 45% in size
#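 ATP quantification (ATPlite) reports survival of PC12 cells in which tebufenozide, 100 nM final, switches on Htt exon 1 with 103 glutamines linked to GFP; compounds are titrated.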
# * = called active by the depositor; ? = inconclusive; / = not tested or not shown; [ ] = another dose, or the depositor's remark. The list is not random: actives were taken first. Their share in the collection is about 1.5%. Unless noted, calls follow the shape of the dose curve; as a rule, active = well fitted curve in the direction sought with a large enough effect; inconclusive = small, poorly fitted or top-dose-only effect, or another doubt; inactive = no such curve, though single readings can be large; an effect the other way counts as inactive or inconclusive. Potency is read from the fitted curve at half-maximal effect.
SMILES,Epigenetic reg,HttQ103 aggreg,NPSR antag,LMNA splice mod,HTT cytoprotect
Cc1cc(Br)c2nc3c(c(C(=O)O)c2c1)CCCCC3,-1%,?,1µM*,-13%,?
C=C1CC[C@@H]2[C@](C)(CC[C@@H](O)[C@]2(C)CO)[C@@H]1C/C=C1/C(=O)OC[C@H]1O,/,/,/,/,40µM*
COCCCNC(=O)c1ccc(C)c(-n2c(C)nc3cccnc32)c1,1%,/,/,/,/
O=C(Nc1ccccc1)Nc1nnc(CSCc2ccccc2Cl)s1,-1%,?,-15%,?,5%[10 µM]
CCCOc1ccc(C(=O)Nc2cc3c(cc2N2CCOCC2)n(C)c(=O)n3C)cc1,0%,/,/,/,/
CN(Cc1cccs1)c1ncnc2sccc12,0%,3.2µM*,-13%[46.1 µM],?,1%[10 µM]
O=C(Nc1ccc2oc(-c3cccc(Cl)c3Cl)nc2c1)c1cccc(Br)c1,0%,/,/,/,/
NC(=O)CS(=O)(=O)c1nc2ccccc2n1Cc1ccccc1F,-1%,16%,2%[46.1 µM],?,25µM*
O=C(COc1ccccc1)Nc1nnc2n1CCS2,1%,/,/,-3%[46 µM],/
Nc1cc(-c2ccc(Br)cc2)nn1S(=O)(=O)c1cccc2nsnc12,0%,25µM*,-9%[46.1 µM],-13%,-76%
O=C(NC(NC(=S)Nc1c(Cl)cccc1Cl)C(Cl)(Cl)Cl)OCc1ccccc1 (configuration not stated),1%,22µM*,-40%,?,-4%[10 µM]
Cc1ccc(C)c(S(=O)(=O)NCc2ccncc2)c1,-1%,10µM*,10%[46.1 µM],10%,-15%
Cc1ccc2c(=O)cc(C(=O)Nc3ccc(S(=O)(=O)N(C)c4ccccc4)cc3)oc2c1C,6%,/,/,/,/
Cc1ccc(NC(=O)Cn2nnc(-c3nc(-c4ccncc4)no3)c2N)cc1,-2%,/,/,/,/
O=C(O)c1ccc(C2Nc3ccccc3-c3nnc(SCc4ccc(Cl)cc4)nc3O2)cc1 (configuration not stated),-1%,/,/,/,/
CCN1CCN(Cc2c(O)ccc3c2O/C(=C\c2ccccc2)C3=O)CC1,-1%,-3%,?,/,-13%
Cc1ccc(C2=NN(S(C)(=O)=O)C(c3cccs3)C2)cc1 (configuration not stated),1%,-7%,5%[46.1 µM],6%,-19%
CCCCCCn1c(CNC(=O)c2ccccc2)nc2ccccc21,0%,/,/,/,/
O=c1c(O)c(-c2cccs2)oc2ccc(Cl)cc12,0%,14µM*,4%[46.1 µM],?,23%
CCc1ccc(-c2nc(CSCC(=O)N3CCN(c4ncccn4)CC3)c(C)o2)cc1,0%,11µM*,8%[46.1 µM],?,-2%
CN1C(=O)C(c2nnc(Nc3cccc4ccccc34)s2)C2CC1(C)Oc1ccccc12 (configuration not stated),2%,-14%,-21%,?,29%[10 µM]
O=c1[nH]cnc2sc3c(c12)CCCC3,1%,13µM*,-3%[46.1 µM],8%,11%
COC(=O)[C@@]1(Cc2ccccc2-c2ccco2)C=C[C@H](C)[C@@H](c2ccccc2)N1C(=O)C(F)(F)F,1%,/,/,/,10µM*
Cn1c2c(c(=O)c3ccccc31)C[C@@H](O)C(C)(C)O2,0%,/,/,/,11%
Clc1ccc2c(NCc3ccco3)ncnc2c1,-7%,14µM*,-8%[46.1 µM],?,-12%
SMILES,Epigenetic reg,HttQ103 aggreg,NPSR antag,LMNA splice mod,HTT cytoprotect
C/C(=N/Nc1cc(-c2ccccc2)nc(-c2ccccc2)n1)c1ccc(O)cc1,6%,35µM*,-45%,?,12%[10 µM]
O=C(O)/C=C/C(O)c1ccc(Cl)cc1 (configuration not stated),0%,/,-4%[46.1 µM],-17%,3.2µM*
Cc1ccc(C)c(-n2nnnc2Sc2nnnn2-c2ccccc2)c1,-1%,20µM*,-14%[46.1 µM],?,-88%[10 µM]
CCC(C=C[C@@H]1OC(=O)C=C[C@H]1C)=C[C@H](C)CC=CC(C)=C[C@@H](C)C(=O)[C@@H](C)[C@H](O)[C@@H](C)CC(C)=CC(=O)O,-1%[1.91 µM],/,/,/,-264%[1.9 µM]
O=C(c1cc(-c2ccc(Br)cc2)n[nH]1)N1CCN(S(=O)(=O)c2ccc(Br)s2)CC1,9%,/,/,-9%[46 µM],/
COc1ccc(-n2c(C)nc3c(cnn3-c3ccc(Cl)cc3)c2=O)cc1,-2%,13µM*,-29%[46.1 µM],?,-64%
COc1ccc(Br)cc1CNC(=O)c1cc2n(n1)CCCN(Cc1ccc(C)cc1)C2=O,-5%,/,/,?,/
